MsrA act: activates bovine MsrA enzyme; purified bovine MsrA, absorbance read-out; activation, % at 10.6 µM; hit rate 0.3% among 360,000; AID 602163; in the data active = activation above about 7.5%;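 also: 0% = vehicle and 100% = reference activator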
sPLA2-III inh: Blocks human group III sPLA2 activity; Q9NZ20; QFRET BODIPY PC-A2 liposome hydrolysis, fluorescence; inhibition, % at 12.2 µM; hit rate 0.56% among 370,000; AID 743126;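 active = inhibition above mean plus 3 SD of compounds lying within the high and low control bounds, cut at about 19% in these data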;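 also: 0% = median of test compound wells and 100% = no enzyme DMSO wells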
Target sequence (Q9NZ20 whole entry, looked up): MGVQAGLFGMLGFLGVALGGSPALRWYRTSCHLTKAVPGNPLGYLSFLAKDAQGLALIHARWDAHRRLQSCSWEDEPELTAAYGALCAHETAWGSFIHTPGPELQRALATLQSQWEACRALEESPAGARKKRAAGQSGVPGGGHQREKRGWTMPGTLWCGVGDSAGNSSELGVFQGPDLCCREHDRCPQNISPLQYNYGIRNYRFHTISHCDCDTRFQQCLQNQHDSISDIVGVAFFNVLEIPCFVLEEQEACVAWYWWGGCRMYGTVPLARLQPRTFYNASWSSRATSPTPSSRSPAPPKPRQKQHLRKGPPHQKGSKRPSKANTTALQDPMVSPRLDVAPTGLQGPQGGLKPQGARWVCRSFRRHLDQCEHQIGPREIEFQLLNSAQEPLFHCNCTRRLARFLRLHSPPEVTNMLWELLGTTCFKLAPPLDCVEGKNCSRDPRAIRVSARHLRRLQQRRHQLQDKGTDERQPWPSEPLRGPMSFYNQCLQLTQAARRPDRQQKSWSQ
rCAG RNA binder: binds r(CAG) RNA repeats | r(CAG) RNA repeat, TO-PRO-1 dye displacement fluorescence | inhibition, % at 3 µM | hit rate 1.3% among 370,000;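 active = inhibition above the plate cutoff, the mean of all test compounds on that plate plus 3 SD, cut at about 35% in these data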;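 also: 0% = DMSO alone and 100% = 100 µM mitoxantrone as full dye displacement; higher means more dye released from RNA so lower well fluorescence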
MsrA inhibitor: inhibits bovine methionine sulfoxide reductase A | hit rate 0.75% among 360,000 | purified bovine MsrA, absorbance read-out | AID 651718 | inhibition, % at 15.5 µM;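 also: 0% = vehicle wells with enzyme and 100% = reference inhibitor wells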
MsrA inh confirm: bovine MsrA inhibition, confirmed; shares compounds with MsrA inhibitor; AID 651822; inhibition, % at 15.5 µM; purified bovine MsrA, absorbance read-out; hit rate 41% among 2,300;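 also: coupled to thioredoxin reductase with NADPH and selenocystamine and DMSO as substrate; 0% = vehicle only and 100% = full effect of reference inhibitor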
An asterisk follows results filed as active. An excerpt weighted towards active compounds, which were near 2.8% of everything screened. Rule as the data show it, unless noted: active = inhibition above about 4.5%; inactive = the rest.

For CCN(CC)c1ccc(/C=N/NC(=O)CC(C)C)cc1 the results were MsrA act -3, sPLA2-III inh 7, rCAG RNA binder -5, MsrA inhibitor 5.6* and MsrA inh confirm 3.
COCc1c(C(=O)N/N=C/c2ccc(C)o2)nnn1-c1nonc1N was read as MsrA act -1, sPLA2-III inh 1, rCAG RNA binder 0, MsrA inhibitor 6.6* and MsrA inh confirm 5.
`O=c1c2ccccc2nc(/C=C/c2c[nH]c3ccccc23)n1CCO` gave MsrA act -1, sPLA2-III inh -27, rCAG RNA binder 9, MsrA inhibitor 5.0* and MsrA inh confirm 3.
`COc1cc(/C=C/C(=O)c2c(O)ccc3c(C)cc(=O)oc23)ccc1O` gave MsrA act -8, sPLA2-III inh -6, rCAG RNA binder 25, MsrA inhibitor 6.9* and MsrA inh confirm 6.1*.
`Cc1cc(=O)n(CCO)c(O)c1C#N` gave MsrA act -7, sPLA2-III inh -1, rCAG RNA binder -2 and MsrA inhibitor 4.
C(=C\c1ccco1)/C=N/n1cnnc1 was read as MsrA act -15, sPLA2-III inh 0, rCAG RNA binder 1, MsrA inhibitor 4.7* and MsrA inh confirm 5.7*.
CCc1noc(C)c1C(=O)Nc1nc(-c2ccc(F)cc2)c(C)s1 was read as MsrA act -4, sPLA2-III inh 3, rCAG RNA binder -7, MsrA inhibitor 9.5* and MsrA inh confirm 8.7*.
Oc1cccc(/C=N/Nc2cc(N3CCOCC3)nc(N3CCOCC3)n2)c1 was read as MsrA act -4, sPLA2-III inh 1, rCAG RNA binder 4, MsrA inhibitor 4.9* and MsrA inh confirm 6.2*.
`O=S1(=O)N=C(N2CCCc3ccccc32)c2ccccc21` gave MsrA act -2, sPLA2-III inh 5, rCAG RNA binder 1, MsrA inhibitor 10* and MsrA inh confirm 3.
O=C(/C=C/c1ccc(O)c(O)c1)OC1C(O)CC(OC(=O)/C=C/c2ccc(O)c(O)c2)(C(=O)O)CC1O (configuration not stated) was read as MsrA act -2, sPLA2-III inh 14, rCAG RNA binder 5, MsrA inhibitor 5.7* and MsrA inh confirm 2.
Screening Nc1c(C(=O)c2ccc(Cl)cc2)oc2ccccc12 returned MsrA act -7, sPLA2-III inh -6, rCAG RNA binder 2 and MsrA inhibitor 0.
CSCCC(NC(=O)C1CC1)c1nc2ccccc2[nH]1 (configuration not stated) was read as MsrA act -3, sPLA2-III inh 1, rCAG RNA binder -1 and MsrA inhibitor 0.
Cc1ccc(CN2CCc3[nH]c(=O)[nH]c(=O)c3C2)cc1 was read as MsrA act 0, sPLA2-III inh 4, rCAG RNA binder 1 and MsrA inhibitor 0.
For N#C/C(=C\C=C\c1ccccc1)C(=O)N1CCCC1 the results were MsrA act -3, sPLA2-III inh -2, rCAG RNA binder -2, MsrA inhibitor 4.8* and MsrA inh confirm 4.8*.
Screening O=C(NCc1cc(C(F)(F)F)cc(C(F)(F)F)c1)C12CN(Cc3ccccc3)CC1C(c1cccc([N+](=O)[O-])c1)=NO2 (configuration not stated) returned MsrA act 0.
For COc1ccc(-c2nn(CCC(=O)O)cc2/C=C2\SC(N)=NC2=O)cc1OC the results were MsrA act -5, sPLA2-III inh 12, rCAG RNA binder 12, MsrA inhibitor 5.6* and MsrA inh confirm 3.
Cc1ccc(C(=O)NCC(=O)OCC(=O)c2ccc(Cl)s2)cc1 was read as MsrA act 3, sPLA2-III inh -3, rCAG RNA binder 1 and MsrA inhibitor -1.
Screening O=C(c1cccc(C(F)(F)F)c1)N1CCC(O)(CS(=O)(=O)Cc2ccccc2Cl)CC1 returned MsrA act -1, sPLA2-III inh -2, rCAG RNA binder -4 and MsrA inhibitor 0.
`C(=N\N1CCOCC1)/c1cn(-c2ccccc2)nc1-c1ccccc1` gave MsrA act -4, sPLA2-III inh 4, rCAG RNA binder -3, MsrA inhibitor 7.0* and MsrA inh confirm 0.
`O=C(N/N=C\C=C\c1ccc2c(c1)OCO2)c1ccc(F)cc1` gave MsrA act -5, sPLA2-III inh 3, rCAG RNA binder 0, MsrA inhibitor 6.4* and MsrA inh confirm 4.9*.
`O=C1NC(=O)C(=Cc2ccccc2[N+](=O)[O-])S1` gave MsrA act -2, sPLA2-III inh -3, rCAG RNA binder 4 and MsrA inhibitor 0.
`CN(C)n1cccc1/C=C(\C#N)S(=O)(=O)c1cccc(Cl)c1` gave MsrA act -2, sPLA2-III inh -2, rCAG RNA binder -2 and MsrA inhibitor 0.
CCOc1cc(/C=C2/C(=O)ON=C2C)cc(Br)c1O was read as MsrA act -11, sPLA2-III inh 4, rCAG RNA binder 1, MsrA inhibitor 5.0* and MsrA inh confirm 3.
Screening Cc1[nH]c2ccccc2c1/C=N/NC(=O)c1cc(-c2cccs2)[nH]n1 returned MsrA act -10, sPLA2-III inh -12, rCAG RNA binder 30, MsrA inhibitor 4.7* and MsrA inh confirm 3.
O=C(O)c1ccc(/C=N\Nc2ccc(S(=O)(=O)N3CCOCC3)cc2[N+](=O)[O-])cc1 was read as MsrA act -3, sPLA2-III inh 14, rCAG RNA binder 1 and MsrA inhibitor 0.
`CCN1C(=O)/C(=C\N(C(C)=O)c2ccccc2)OC1=S` gave MsrA act -5, sPLA2-III inh -1, rCAG RNA binder -1, MsrA inhibitor 6.7* and MsrA inh confirm 5.0*.
`CC(=O)Nc1nc(-c2ccc3c(c2)CCN3C(=O)C2CC2)c(C)s1` gave MsrA act -14, sPLA2-III inh -3, rCAG RNA binder 2 and MsrA inhibitor 0.
`Cn1cc(/C=C(\NC(=O)c2ccccc2Cl)C(=O)N2CCOCC2)c2ccccc21` gave MsrA act -8, sPLA2-III inh -1, rCAG RNA binder -5, MsrA inhibitor 6.3* and MsrA inh confirm 4.
For CCCOc1ccc(S(=O)(=O)N2C(=O)CC(=O)N(Cc3ccc(OCC)cc3)C2=O)cc1 the results were sPLA2-III inh -16, rCAG RNA binder 21 and MsrA inhibitor -1.
`CCc1occc(=O)c1Oc1cc(NN2CCCCC2)c([N+](=O)[O-])cc1[N+](=O)[O-]` gave MsrA act -4, sPLA2-III inh 4, rCAG RNA binder -4, MsrA inhibitor 13* and MsrA inh confirm 9.0*.
CC[C@@H]1C=C(C(=O)O)[C@H](c2ccc(Br)cc2)N1S(=O)(=O)c1ccc(C)cc1 was read as MsrA act -3, sPLA2-III inh 1, rCAG RNA binder 27 and MsrA inhibitor 1.
For O=C(N/N=C/c1ccc(-c2ccccc2[N+](=O)[O-])o1)c1cccnc1 the results were MsrA act 1, sPLA2-III inh -11, rCAG RNA binder 1, MsrA inhibitor 7.1* and MsrA inh confirm 3.
`CCOc1ccc(C2C(C(=O)c3ccc(C)o3)=C(O)C(=O)N2c2nc(C)c(C(=O)OC)s2)cc1` (configuration not stated) gave MsrA act -8, sPLA2-III inh 1, rCAG RNA binder 24 and MsrA inhibitor 1.
For CC(C)(C)C(=O)Nc1ccc(F)cc1[N+](=O)[O-] the results were MsrA act -3, sPLA2-III inh 4, rCAG RNA binder 0, MsrA inhibitor 6.3* and MsrA inh confirm 7.5*.
COC(=O)C(CCSC)NC(=O)c1cc2c(n(-c3ccccc3)c1=O)CC(C)(C)CC2=O (configuration not stated) was read as MsrA act -10, sPLA2-III inh -2, rCAG RNA binder -9 and MsrA inhibitor 0.
